Consider 56 compounds from ChEMBL document CHEMBL1857833, “Screening and optimization of specific chemical series against human African Trypanosomiasis (HAT)”.

In all, about 4,400 compounds went through this assay and about 390 (8.9%) showed an effect of 50% or more. Shown is part of a subset that was picked to be rich in strong results.

The assay concerns Trypanosoma brucei. Briefly: DNDI: Inhibition of Human African Trypanosomiasis, SBRI 427, in vitro at 2 ug.mL-1. It is filed as functional.
With `Cc1ccc(Oc2nc(C)ccc2/C(=N/O)NCC(C)C)c(C)c1`, the “% inhibition” value is 20%. Take `CCC(CC)CNCc1coc(-c2ccccc2Br)n1`: the “% inhibition” value is 1%. As for `COc1cccc(-c2nc(CNCc3ccccc3C(F)(F)F)co2)c1`, the “% inhibition” value is 20%.

With `Cc1ccc2cccc(Oc3ccc(/C(=N/O)Nc4ccc(C(C)C)cc4)cn3)c2n1`, the “% inhibition” value was found to be 8%. With `CCOc1ccc(-c2nc(CN3CCN(c4cccc(Cl)c4)CC3)co2)cc1`, the “% inhibition” value is listed as -2%. `CSc1ccc(Oc2nc(C)ccc2/C(=N/O)NCc2ccccc2C)cc1`: the “% inhibition” value was 7%. The figure for `Cc1ccc2cccc(Oc3cc(/C(=N/O)NCc4cccs4)ccn3)c2n1` is 6%; for `Oc1ccc(-c2nc(CN3CCCCCC3)co2)cc1` it is 9%; for `Cc1ccccc1-c1nc(CN(C)C2CCCCC2)co1` it is 10%. Consider `Cc1ccc(Oc2cc(/C(=N/O)N3CCCCCC3)ccn2)c(C)c1`, for which the “% inhibition” value was determined as 98%.

Regarding `Cc1ccc(/C(=N/O)NC2CC(C)CC(C)(C)C2)c(Oc2ccc(F)c(F)c2)n1` (stereo unspecified), the “% inhibition” value is given as 11%. For `COc1cccc(N2CCN(Cc3coc(-c4ccc(Cl)cc4Cl)n3)CC2)c1`, the “% inhibition” value was 10%. The figure for `Cc1cc(C)cc(Oc2ccc(/C(=N/O)NC3CCC(C)CC3)cn2)c1` (stereo unspecified) is 82%. As for `Cc1cccc(N2CCN(Cc3coc(-c4ccc(Br)cc4)n3)CC2C)c1` (stereo unspecified), the “% inhibition” value is recorded as 15%. Regarding `COc1ccc(-c2nc(CNCCc3ccc(C)cc3)co2)cc1`, the “% inhibition” value was -3%. Next, `CSCCN/C(=N\O)c1cccnc1Oc1c(F)cccc1F`: 78%; `CC1CCCC(NCc2coc(-c3ccccc3Br)n2)C1C` (stereo unspecified): 98%.

`CCOc1ccccc1-c1nc(CN2CCN(C(=O)C3CCCO3)CC2)co1` (stereo unspecified): the “% inhibition” value was found to be 8%. As for `COc1ccc(Oc2nc(C)ccc2/C(=N/O)N(C)Cc2cccnc2)cc1`, the “% inhibition” value was found to be -3%.

On to `CC1CC(N/C(=N\O)c2ccnc(Oc3cc(Cl)ccc3Cl)c2)CC(C)(C)C1` (stereo unspecified), for which the “% inhibition” value came to 9%.

Take `Cc1ccc(/C(=N/O)N(C)Cc2ccco2)c(Oc2cccc(F)c2)n1`: the “% inhibition” value was 22%. For the compound `Cc1ccc(/C(N)=N/O)c(Oc2ccc(F)c(Cl)c2)n1`, the “% inhibition” value was found to be 20%.

Consider `FC(F)(F)c1ccc(-c2nc(Cn3ccnc3)co2)cc1`, for which the “% inhibition” value is reported as -3%. For `Cc1ccc(-c2nc(CN3CCN(c4ccc(F)cc4)CC3)co2)cc1`, the “% inhibition” value was found to be 0%. Take `O/N=C(/c1ccc(Oc2ccc3ccccc3c2)nc1)N1CCC2CCCCC2C1` (stereo unspecified): the “% inhibition” value came out at 28%. On to `CCOC(=O)C1CCCCN1Cc1coc(-c2ccccc2C)n1` (stereo unspecified), for which the “% inhibition” value was 1%. Next, `O/N=C(\NCc1ccncc1)c1ccc(Oc2ccc(Cl)cc2)nc1`: -11%; `Cc1cc(C)cc(Oc2ccc(/C(=N/O)NCC(C)(C)C)cn2)c1`: 98%; `COc1ccc(Oc2ncccc2/C(=N/O)NCc2ccccc2)cc1`: 86%. Consider `Cc1cccc(Oc2ncccc2/C(=N/O)N2CC(C)CC(C)C2)c1C` (stereo unspecified), for which the “% inhibition” value came out at 1%. Turning to `Cc1cc(Oc2ccc(/C(=N/O)NC3CCc4ccccc43)cn2)cc(C(C)C)c1` (stereo unspecified), the “% inhibition” value was 35%. Next, `Brc1ccc(-c2nc(CNCc3ccccn3)co2)cc1`: -9%; `CCN(CC)c1cccc(Oc2ncccc2/C(=N/O)N2CCCC2)c1`: -7%; `CCOc1ccccc1-c1nc(CNC(C)C2CCCCC2)co1` (stereo unspecified): 98%. The figure for `COc1ccc(CCN(C)Cc2coc(-c3cc(OC)c(OC)c(OC)c3)n2)cc1OC` is 9%. Consider `C#CC(CC)(CC)NCc1coc(-c2cccs2)n1`, for which the “% inhibition” value stood at -2%. Consider `O/N=C(\NCc1ccccc1)c1cccnc1Oc1c(F)cccc1F`, for which the “% inhibition” value is 3%.

With `COc1ccc(-c2nc(CNCc3ccc(OC)cc3OC)co2)cc1`, the “% inhibition” value is given as 4%. In the case of `CCC(C)(C)N/C(=N\O)c1ccnc(Oc2cccc(F)c2)c1`, the “% inhibition” value is given as 1%. Regarding `Cc1ccc(/C(=N/O)NCC(C)(C)C)c(Oc2ccc3ccccc3c2)n1`, the “% inhibition” value was 96%. In the case of `COCC(C)N/C(=N\O)c1ccnc(Oc2ccc(Cl)cc2)c1` (stereo unspecified), the “% inhibition” value is 99%.

With `COc1ccc(-c2nc(CNC34C[C@H]5C[C@@H](C3)C[C@@H](C4)C5)co2)cc1`, the “% inhibition” value is recorded as 3%.

Turning to `Cc1nccn1/C(=N\O)c1ccnc(Oc2cccc3cnccc23)c1`, the “% inhibition” value was found to be 14%. For `CSc1ccc(Oc2nc(C)ccc2/C(=N/O)N2CCSC2)cc1`, the “% inhibition” value was found to be 1%. As for `Fc1cccc(-c2nc(CNCc3cccnc3)co2)c1`, the “% inhibition” value is 17%. Take `CC1CC(C)CN(Cc2coc(-c3cccc4ccccc34)n2)C1` (stereo unspecified): the “% inhibition” value stood at 28%. Turning to `CCOc1ccc(-c2nc(CNCc3ccccc3C(F)(F)F)co2)cc1`, the “% inhibition” value came out at 1%. Next, `CN(/C(=N\O)c1ccnc(Oc2cccc3c2CCCC3)c1)C1CCCCC1`: 14%.

Turning to `CCOc1ccc(-c2nc(CNC3C[C@H]4CC[C@@H]3C4)co2)cc1` (stereo partly specified), the “% inhibition” value was 11%. `Cc1ccc(-c2nc(CN(C)c3cccc(C)c3)co2)cc1`: the “% inhibition” value worked out at 21%. Take `Cc1ccc(Oc2nc(C)ccc2/C(N)=N/O)c(C)c1`: the “% inhibition” value was 11%. The figure for `O/N=C(\NCC1CCCCC1)c1cccnc1Oc1ccc(Cl)cc1` is 98%; for `CCOc1ccccc1-c1nc(CNC2C[C@@H]3C[C@H]([C@H]2C)C3(C)C)co1` (stereo partly specified) it is 101%. Regarding `Cc1ccc(/C(=N/O)N(C)C2CCCCC2)c(Oc2cccc(F)c2)n1`, the “% inhibition” value was found to be 10%.

As for `Cc1cccc(-c2nc(CNC(C)c3cccc4ccccc34)co2)c1` (stereo unspecified), the “% inhibition” value amounted to 14%. For `CCOc1ccccc1-c1nc(CN2CCN(C(c3ccccc3)c3ccccc3)CC2)co1`, the “% inhibition” value is recorded as 5%.

By % inhibition is commonly meant the relative decrease from the control value, in per cent.
